Drawing on the supplement of paper PMC10849652, this text covers log2 fold change for twelve compounds.

Molecules are shown by their SMILES. About 7,900 targets were measured; listed, in parts, are those with a hit and a random draw of the rest. About 0.6% of all pairs of compound and target were hits.

The target of this test is YAE1 (UniProt Q9NRH1). Kind of test: log2 fold change, soluble protein after heating vs DMSO (PISA); higher = thermal stabilisation; K562 cells, 10 uM, 30 min; active = over 0.2 and 3.5 SD of the protein, either way, in both replicates (recomputed). Summed up: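 K562 cells at 2×10^6 cells/mL were given 10 μM compound for 30 min. Aliquots then went through 3 min of heating across 48°C-58°C, were pooled, and were extracted in PBS with 0.5% NP-40 at 4°C, and the supernatant after 21,000xg for 90 min was quantified by TMTpro 16plex LC-MS/MS with channel sums equalised. Thermal stability relative to control samples, from duplicates, is given as log2 fold change.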
YAE1, sequence (Q9NRH1 whole entry, looked up): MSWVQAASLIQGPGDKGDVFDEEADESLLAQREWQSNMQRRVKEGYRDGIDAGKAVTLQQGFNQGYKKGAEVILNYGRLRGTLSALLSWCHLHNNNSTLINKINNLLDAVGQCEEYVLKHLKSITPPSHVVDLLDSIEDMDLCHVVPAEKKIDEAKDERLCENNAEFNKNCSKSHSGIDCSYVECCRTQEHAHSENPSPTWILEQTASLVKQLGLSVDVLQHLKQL
On to `NCC(=O)Nc1ccc(-n2nc(C(F)(F)F)cc2-c2ccc3c(ccc4ccccc43)c2)cc1`, for which the log2 fold change is -0.011 (inactive).
To `COc1ccc(Cn2ccc3ccc(C(=O)NO)cc32)cc1` belongs 0.013 (inactive); to `COc1cc(C(=O)O)ccc1NC(=O)[C@@H]1N[C@@H](CC(C)(C)C)[C@](C#N)(c2ccc(Cl)cc2F)[C@H]1c1cccc(Cl)c1F` [idasanutlin], 0.124 (inactive); to `C/C(=N\NC(=O)c1cccc(S(=O)(=O)N2CCOCC2)c1)c1cc(Cl)ccc1O`, -0.051 (inactive).
To `Cc1ccc2c(=O)c3ccccc3n(CCCN)c2c1C` belongs 0.022 (inactive).
Regarding `CCCCN(Cc1ccc(C(=O)NO)cc1)C(=O)Nc1ccccc1` [Nexturastat A], the log2 fold change is 0.564 (inactive).
As for `COC(=O)[C@H](CCSC)NC(=O)c1ccc(NC[C@@H](N)CS)cc1-c1ccccc1`, the figure is 0.059 (inactive); as for `O=C(CCCCCCNC(=O)c1cnc(N(c2ccccc2)c2ccccc2Cl)nc1)NO` [citarinostat], 0.04 (inactive).
To `Cc1ccc(-n2nc(C(C)(C)C)cc2NC(=O)Nc2ccc(OCCN3CCOCC3)c3ccccc23)cc1` [doramapimod] belongs -0.033 (inactive); to `CC(C)(O)CC(=O)NCCn1ccc2ncnc(Nc3ccc(Oc4cccc(C(F)(F)F)c4)c(Cl)c3)c21`, 0.072 (inactive).
To `CC(C)(C)Cn1c(N)nc2ccc(-c3[nH]c(C(C)(C)C)nc3-c3ccc(F)cc3)nc21` [ralimetinib] belongs 0.023 (inactive).
In the case of `CC(C)c1cnn2c(NCc3ccccc3)cc(NCCCCCCN)nc12`, the log2 fold change is 0.057 (inactive).
